For 27 compounds, outcome and AC50 results are on record in PubChem BioAssay (EPA / NIEHS).

The structures appear in SMILES notation. Activity calls are given as the source filed them. The calls were made as follows: active = hit-call score of the fitted dose curve at least 0.9, where 1 is the maximum; inactive = score below 0.9.

Read-out in the first assay: CD40, CD40 (gene 958)
As to the kind of experiment: BSK_SAg_CD40: BioMAP Diversity Plus: SAg Assay for CD40 Biomarker Activity (AID 2283088). The settings on record: primary human HUVEC with PBMC; actives raise or lower the signal. An outline of the steps:
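HUVEC plus PBMC co-culture, superantigen-activated, with CD40 read by ELISA 24 h after dosing. Curves fitted in both directions against DMSO. Overt cytotoxicity checked by parallel SRB total-protein staining.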
In the case of `O=C(O)COc1nc(Cl)c(Cl)cc1Cl`, the outcome was inactive.

In the case of `N#Cc1nn(-c2c(Cl)cc(C(F)(F)F)cc2Cl)c(N)c1S(=O)C(F)(F)F` (stereo not drawn), the AC50 – broadly, the concentration at which the activity in the assay is half-maximal – was 28.1 µM (active).

Turning to `CC(C)Oc1cc(-n2nc(C(C)(C)C)oc2=O)c(Cl)cc1Cl`, the AC50 was 29.3 µM (active). For the compound `CCOP(=S)(OCC)SCn1c(=O)oc2cc(Cl)ccc21`, the result was inactive. On the same count and under the same terms, to `CCCC1COC(Cn2cncn2)(c2ccc(Cl)cc2Cl)O1` (stereo not drawn) belongs “inactive”.

For the compound `COC(=O)C=C(C)OP(=O)(OC)OC`, the result was inactive. Still for that read-out and setting: to `CCNc1nc(Cl)nc(NCC)n1` belongs “inactive”. For the compound `COc1ccc(C(c2ccc(OC)cc2)C(Cl)(Cl)Cl)cc1`, the AC50 was 15.3 µM (active). Regarding `CCOC(=O)C(Cl)Cc1cc(-n2nc(C)n(C(F)F)c2=O)c(F)cc1Cl` (stereo not drawn), the result was inactive. With `CCc1nn(C)c(C(=O)NCc2ccc(C(C)(C)C)cc2)c1Cl`, the AC50 was 7.68 µM (active). Take `N#CC(CCc1ccc(Cl)cc1)(Cn1cncn1)c1ccccc1` (stereo not drawn): the outcome was inactive.

`CN(C)C(=S)SSC(=S)N(C)C`: the AC50 is 28 µM (active). Take `CNC(=S)S`: the result was inactive. Same read-out and setting: the result for `CON(C)C(=O)Nc1ccc(Cl)c(Cl)c1` reads “inactive”. On to `Cc1ccc(-c2c(Cl)nc(C#N)n2S(=O)(=O)N(C)C)cc1`, for which the AC50 is 20 µM (active).

Take `COc1nc(NC(C)C)nc(NC(C)C)n1`: the result was inactive. `CC(C)(C)c1ccc(CSc2cnn(C(C)(C)C)c(=O)c2Cl)cc1`: the half-maximal activity concentration (AC50) is 4.43 µM (active). Same read-out and setting: the result for `COC(=O)N(OC)c1ccccc1COc1ccn(-c2ccc(Cl)cc2)n1` reads 15 µM (active). Still for that read-out and setting: to `N#Cc1cc(Br)c(O)c(Br)c1` belongs 20 µM (active). For the compound `COP(=S)(OC)Oc1nc(Cl)c(Cl)cc1Cl`, the outcome was inactive. As to `CCCCNC(=O)n1c(NC(=O)OC)nc2ccccc21`, the outcome was inactive. Still for that read-out and setting: the result for `CC(Oc1ccc(Cl)cc1Cl)C(=O)O` (stereo not drawn) reads “inactive”; that for `O=C(Nc1ccccc1)Nc1ccnc(Cl)c1`, “inactive”. The same measure, in the same setting: to `CC1=C(C(=O)Nc2ccccc2)SCCO1` belongs “inactive”; to `CCOc1cc(Oc2ccc(C(F)(F)F)cc2Cl)ccc1[N+](=O)[O-]`, “inactive”; to `CCCCC(CC)COC(=O)c1ccccc1C(=O)OCC(CC)CCCC` (stereo not drawn), “inactive”.

Read-out in another assay: CD69, CD69 (gene 969)
As to the kind of experiment: BSK_SAg_CD69: BioMAP Diversity Plus: SAg Assay for CD69 Biomarker Activity (AID 2283089).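 As to AC50: cell surface CD69 protein quantified by ELISA with fluorescence detection.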 The settings on record: primary human HUVEC with PBMC; actives raise or lower the signal. The method, boiled down: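 Endothelial/PBMC co-culture; chemical added; 24 h incubation; CD69 ELISA with fluorescence detection; bidirectional fit vs DMSO.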
As for `O=C(O)COc1nc(Cl)c(Cl)cc1Cl`, the outcome was inactive. Consider `N#Cc1nn(-c2c(Cl)cc(C(F)(F)F)cc2Cl)c(N)c1S(=O)C(F)(F)F` (stereo not drawn), for which the AC50 was 25.6 µM (active).

Turning to `CC(C)Oc1cc(-n2nc(C(C)(C)C)oc2=O)c(Cl)cc1Cl`, the AC50 is 30.7 µM (active). Regarding `CCOP(=S)(OCC)SCn1c(=O)oc2cc(Cl)ccc21`, the outcome was inactive. The same measure, in the same setting: to `CCCC1COC(Cn2cncn2)(c2ccc(Cl)cc2Cl)O1` (stereo not drawn) belongs “inactive”. Take `COC(=O)C=C(C)OP(=O)(OC)OC`: the outcome was inactive. Same read-out and setting: the result for `CCNc1nc(Cl)nc(NCC)n1` reads “inactive”.

On to `COc1ccc(C(c2ccc(OC)cc2)C(Cl)(Cl)Cl)cc1`, for which the AC50 was 25.4 µM (active).

With `CCOC(=O)C(Cl)Cc1cc(-n2nc(C)n(C(F)F)c2=O)c(F)cc1Cl` (stereo not drawn), the outcome was inactive. As for `CCc1nn(C)c(C(=O)NCc2ccc(C(C)(C)C)cc2)c1Cl`, the AC50 was 3.99 µM (active). Regarding `N#CC(CCc1ccc(Cl)cc1)(Cn1cncn1)c1ccccc1` (stereo not drawn), the outcome was inactive. As for `CN(C)C(=S)SSC(=S)N(C)C`, the AC50 was 28.3 µM (active).

For the compound `CNC(=S)S`, the outcome was inactive. Still for that read-out and setting: to `CON(C)C(=O)Nc1ccc(Cl)c(Cl)c1` belongs “inactive”. For the compound `Cc1ccc(-c2c(Cl)nc(C#N)n2S(=O)(=O)N(C)C)cc1`, the AC50 is 13.9 µM (active). Take `COc1nc(NC(C)C)nc(NC(C)C)n1`: the outcome was inactive. For the compound `CC(C)(C)c1ccc(CSc2cnn(C(C)(C)C)c(=O)c2Cl)cc1`, the AC50 was 1.43 µM (active). Same read-out and setting: the result for `COC(=O)N(OC)c1ccccc1COc1ccn(-c2ccc(Cl)cc2)n1` reads 3.97 µM (active); that for `N#Cc1cc(Br)c(O)c(Br)c1`, 26.4 µM (active). For the compound `COP(=S)(OC)Oc1nc(Cl)c(Cl)cc1Cl`, the outcome was inactive. With `CCCCNC(=O)n1c(NC(=O)OC)nc2ccccc21`, the outcome was inactive. Regarding `CC(Oc1ccc(Cl)cc1Cl)C(=O)O` (stereo not drawn), the result was inactive.

Regarding `O=C(Nc1ccccc1)Nc1ccnc(Cl)c1`, the half-maximal activity concentration (AC50) is 20 µM (active).

For the compound `CC1=C(C(=O)Nc2ccccc2)SCCO1`, the result was inactive. The same measure, in the same setting: to `CCOc1cc(Oc2ccc(C(F)(F)F)cc2Cl)ccc1[N+](=O)[O-]` belongs “inactive”.

For the compound `Fc1ccc(Oc2ccnc3cc(Cl)cc(Cl)c23)cc1`, the AC50 was 14.9 µM (active). On the same count and under the same terms, to `CCCCC(CC)COC(=O)c1ccccc1C(=O)OCC(CC)CCCC` (stereo not drawn) belongs 5.92 µM (active).
